This is a sample that favours compounds with a hit; in the whole collection about 6.1% have one here.
Bst PK mod: Pyruvate Kinase; purified pyruvate kinase, luminescence ATP production; ribose 5-phosphate activator present at AC10; Potency, µM; 1.2% of 51,000 active; AID 361, 2006; in the data active = potency below about 11 µM; inconclusive = mostly about 12 µM to 25 µM;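 the screen sought inhibitors and activators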;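 also: scaled between full activation by ribose 5 phosphate and full inhibition by luteolin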
GBA activity: Glucocerebrosidase; Lysosomal acid glucosylceramidase (Homo sapiens), P04062; purified enzyme, resorufin glucoside fluorescence (screen aimed at inhibitors), 20 min; Potency, µM; 1.1% of 48,000 active; AID 360, 2006; in the data active = potency below about 15 µM; inconclusive = mostly about 16 µM to 33 µM;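 also: the screen sought inhibitors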
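Normal human glucocerebrosidase (0.2 nM final) was assayed with resorufin β-D-glucopyranoside (30 uM final) in 50mM citric acid/KH2PO4, 10mM sodium taurocholate, 0.01% tween-20, pH 5.9. Compounds were titrated; fluorescence (Ex 548, Em 600) read after 20 min at RT.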
TSHR agonist: qHTS Assay for Agonists of the Thyroid Stimulating Hormone Receptor. Thyrotropin receptor (Homo sapiens), P16473. 0.48% of 73,000 active. HEK293-CNG-TSHR cells (CNG channel as cAMP sensor), membrane potential dye, cAMP. Potency, µM (titrated, usually from 57.1 µM), inactives show top-dose activation, actives largely listed as activators. AID 926, 2007; active = well fitted activation curve with a large enough effect in the main read-out, with a control signal flat, not every such curve was filed as active; inconclusive = small, poorly fitted or top-dose-only effect, or a change in a side signal; inactive = no such curve, though single readings can be large or run the other way; % of control where 0% means no effect;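 also: the control signal comes from parental cells without the receptor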
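cAMP rise detected as CNG-channel membrane depolarization by fluorescent dye (emission 590 nm), 30 min after compound, following 60 min dye loading containing 100 uM RO 20-1724 at room temperature. Cells: TSHR/CNG HEK 293, with parental CNG HEK 293 as control.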
HEK293 cAMP cs: qHTS Assay for Agonists of the Thyroid Stimulating Hormone Receptor: Activators of Intracellular cAMP Concentrations in Parental HEK 293; Potency, µM (titrated, usually from 57.1 µM), inactives show at the top dose activation, usual class: activators; 2.5% of 73,000 active; parental HEK293 CNG cAMP sensor, membrane potential fluorescence; also: % of control where 0% means no effect; nearly all actives have a fitted effect of over 55% in size
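Counterscreen for endogenous-receptor signalling: CNG-channel HEK 293 cells report cAMP rise by membrane depolarization. After 60 min dye equilibration with 100 uM RO 20-1724, compounds incubated 30 min before bottom-read fluorescence at 590 nm.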
FLuc inh: qHTS Assay for Inhibitors of Firefly Luciferase; 2.2% of 72,000 active; Potency, µM (highest dose often 57.1 µM), inactives show at the top dose activity change, negative = inhibition, most hits filed as inhibitors; purified firefly luciferase, luminescence, 8 min; also: % is scaled to controls: 0 for no effect and ±100 for the full control effect; nearly all actives have a fitted effect of over 40% in size
Target sequence (P08659 whole entry, looked up): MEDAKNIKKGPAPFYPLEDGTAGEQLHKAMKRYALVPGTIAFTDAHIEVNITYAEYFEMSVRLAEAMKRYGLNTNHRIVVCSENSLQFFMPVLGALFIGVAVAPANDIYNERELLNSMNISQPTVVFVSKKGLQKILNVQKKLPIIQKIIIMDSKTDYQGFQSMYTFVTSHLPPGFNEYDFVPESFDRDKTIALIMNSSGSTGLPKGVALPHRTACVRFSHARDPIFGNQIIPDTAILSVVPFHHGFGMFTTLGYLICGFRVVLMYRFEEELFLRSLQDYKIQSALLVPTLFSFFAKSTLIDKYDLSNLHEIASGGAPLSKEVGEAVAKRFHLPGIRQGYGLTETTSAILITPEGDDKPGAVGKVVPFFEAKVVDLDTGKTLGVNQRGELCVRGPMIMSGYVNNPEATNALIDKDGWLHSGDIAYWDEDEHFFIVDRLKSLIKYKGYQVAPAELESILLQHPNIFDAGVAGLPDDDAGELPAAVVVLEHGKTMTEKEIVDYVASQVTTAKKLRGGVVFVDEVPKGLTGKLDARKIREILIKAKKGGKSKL
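Here, luciferase activity is measured as luminescence following an 8 min room-temperature reaction at 10 uM ATP, pH 7.2. Every library sample is titrated.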
ERK AVP inh: qHTS Assay for Inhibitors of the ERK Signaling Pathway using a Homogeneous Screening Assay; HEK293-V1b, vasopressin-stimulated pERK AlphaScreen; AID 995, 2007; Potency, µM (doses to about 57.5 µM), without a hit: at the top dose activity, negative = inhibition, actives largely listed as inhibitors; 0.99% of 72,000 active; also: % is scaled to controls: 0 for no effect and ±100 for the full control effect; nearly all actives have a fitted effect of over 55% in size
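HEK293 cells stably expressing V1b receptor, preincubated 30 min at 37 °C with compound, then stimulated 5 min with 25 nM vasopressin. Phospho-ERK by AlphaScreen SureFire after 5 h RT; normalized to DMSO and vasopressin; AC50 by Hill fit.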
* = called active by the depositor; i = inactive; ? = inconclusive; . = no result shown; [ ] = remark or other dose. Unless noted, calls follow the shape of the dose curve; as a rule, active = well fitted curve in the direction sought with a large enough effect; inconclusive = small, poorly fitted or top-dose-only effect, or another doubt; inactive = no such curve, though single readings can be large; an effect the other way counts as inactive or inconclusive. Potency is read from the fitted curve at half-maximal effect.

SMILES	Bst PK mod	GBA activity	TSHR agonist	HEK293 cAMP cs	FLuc inh	ERK AVP inh
C/C(=N\O)c1ccc2[nH]ccc2c1	>26	.	.	.	-8%[25.5 µM]	.
CC(C)c1ccc(OCc2nc(-c3ccccn3)no2)c(Br)c1	.	>77	?	?	16µM*	-10%
COc1ccc2nc(SCc3nc(N)nc(Nc4ccccc4)n3)[nH]c2c1	.	.	5%	-3%	13µM*	?
C[C@]12C=CC(=O)C=C1CC[C@@H]1[C@H]3C[C@@H](O)[C@](O)(C(=O)CO)[C@]3(C)C[C@H](O)[C@]12F	.	.	5%	-1%	1%	.
c1ccc2c(Oc3ccc4c(c3)OCO4)nncc2c1	i	>77	1%	-7%	16µM*	6%
CN1CCN(c2ncncc2-c2ccc(N(C)C)cc2)CC1	.	.	4%	1%	0%[2.29 µM]	?
COc1ccc(-c2nc(CSCC(=O)N3CCc4ccccc43)c(C)o2)cc1OC	>57	>77	5%[11.4 µM]	10%	6%	19%
Oc1cccc(Nc2ccccc2)c1	.	.	?	-17%	.	2%
O=C(c1ccc2c(c1)OCCCO2)c1cccs1	.	>77	5%	11%	13µM*	-11%
Cc1ccc(CO)cc1	.	.	-1%	5%	.	15%
CN(c1ccccc1C(=O)Nc1ccc2c(c1)OCO2)S(C)(=O)=O	>57	>77	-18%	-1%	-1%	-2%
CCOc1ccc(NC(=O)c2ccccc2O)cc1	2.5*	>77	8%	-4%	1.3µM*	-12%
CCOCCCNc1ncnc2c1[nH]c1ccccc12	.	>77	?	?	-15%	40µM*
CCCCCCC1=Cc2cc(OC)c(OC)cc2C(C(C(C)=O)C(=O)OCC)O1 (stereo not given)	.	.	9%[11.4 µM]	16%[11.4 µM]	.	23%[11.5 µM]
C#CCCCO/N=C1/C[C@@H](O)[C@@H](O)[C@@H]2[C@H]3C(=O)N(c4ccc(F)cc4F)C(=O)[C@@H]3CC[C@@H]12	.	.	10%[11.4 µM]	-9%[11.4 µM]	0%[11.4 µM]	5%[11.5 µM]
CCCn1c(NC(=O)C2CCN(S(=O)(=O)c3cccs3)CC2)nc2ccccc21	>57	.	?	?	0%	13µM*
Nc1nc2sc3c(c2cc1C(=O)N1CCOCC1)CCCC3	.	.	3%[11.4 µM]	5%[11.4 µM]	?	?
c1ccc2nc3c(nc2c1)sc1nc2ccccc2n13	?	>77	5%	-1%	-1%	-10%
Cc1cc(N2CCOCC2)nc2cc(O)ccc12	.	.	?	6.3µM*	-23%	.
NC(=O)C1CCN(c2nc(-c3ccccc3)nc3ccccc23)CC1	.	>77	.	-9%	-2%	-6%
O=C1CSC(c2cn(-c3ccccc3)nc2-c2cccs2)N1CC1CCCO1 (stereo not given)	>57	>77	10µM*	10%	1%	-30%
CC(C)Oc1ccccc1C1CC(=O)Nc2cc3c(cc21)OCCO3 (stereo not given)	>57	>77	?	?	0%	16µM*
Clc1ccc(-c2cn3c(n2)CCC3)cc1	?	.	.	.	13µM*	.
COc1ccc(-c2nnc(CSc3nc4ccccc4c(=O)n3C)o2)cc1OC	>57	>77	?	25µM*	-33%	?
COc1ccc2ccccc2c1C1CC(=O)N2CN(C)CSC2=C1C#N (stereo not given)	>57	14*	5%	8%	?	2%
SMILES	Bst PK mod	GBA activity	TSHR agonist	HEK293 cAMP cs	FLuc inh	ERK AVP inh
COc1ccc(OC)c(CN2CCN(C(=O)c3cccc4ccccc34)CC2)c1	7.4*	?	10%	20%	3%	-14%
CC1(C)Cc2ccccc2-c2nnc(-c3cccnc3)n21	>57	>77	7%	3%	1%	27%
Cc1ccc2[nH]c(=O)c(CN(Cc3ccccc3)Cc3nnnn3C3CCCC3)cc2c1	>11	.	?	25µM*	-21%	-14%
COc1ccc(NC(=O)C2CCN(c3nc(C)nc4c3CCC4)CC2)cc1	>57	>77	?	32µM*	6%	8%
Cc1cc(NCCCn2ccnc2)n2nc(-c3ccc(F)cc3)cc2n1	?	.	4%	5%	13µM*	-12%
Cc1csc(NC(=O)c2cc3c(s2)CCC3)n1	?	.	10%	1%	2.5µM*	-7%
Cc1ccc(NS(=O)(=O)c2cc(C(=O)O)ccc2Cl)cc1C	.	.	7%	10%	.	.
C=CCNc1oc(-c2ccc(OC)cc2)nc1C#N	.	15*	6%	3%	-23%	?
CN(C)CCCn1cnc2cc(Cl)c(Cl)cc21	.	.	-2%[11.4 µM]	2%[11.4 µM]	3%[11.4 µM]	-1%[11.5 µM]
Cc1onc(-c2ccccc2)c1C(=O)Nc1nc2c(s1)CCCC2	>57	?	1%	-4%	0%	3%
COc1ccc(CNC(=O)C(OC(C)=O)c2ccccn2)cc1 (stereo not given)	>57	>77	?	7.9µM*	4%	12%
Cc1nonc1NC(=O)CSc1nc(C2CCCCC2)nc2ccccc12	>57	?	?	25µM*	5%	8%
CC(C)Cn1nc(NS(=O)(=O)c2ccccc2)c2cc3ccccc3nc21	4.2*	>77	.	6%	6.3µM*	-6%
CCCCNc1nc(C)nc2c1nc(-c1ccccc1)n2CCN(C)C	.	.	?	25µM*	.	-5%
COC(=O)C/C=C\[C@@H](C)[C@@H](/C=N\OC[C@@H]1O[C@H](c2ccccc2)C=C[C@@H]1Oc1ccc(OC)cc1)OC	.	.	?	?	0%[11.4 µM]	15%[11.5 µM]
CCC1=C(OC(=O)N(CC)CC)N2C(=O)OC(=NCCOC)[C@]2(C)[C@H]2C1=CC[C@H]1C(=O)N(C)C(=O)[C@H]12	.	.	.	.	.	-8%
CCCCCCCCCCCCCCCCCCNC(=O)OC[C@@H](COP(=O)([O-])OCC[n+]1ccsc1)OC	.	.	?	?	1%	15%
CC1=C(C#N)C(c2ccoc2)C(C(=O)OCc2ccccc2)=C(N)S1 (stereo not given)	>57	12*	?	?	0%	21%
O=S(=O)(Nc1ccc2c(c1)OCCO2)c1cccs1	4.2*	>77	?	-53%	-25%	?
CCOC(=O)C1CCN(c2ncnc3c2[nH]c2cccc(OC)c23)CC1	.	>77	-26%	-9%	-3%	-21%
C=CCn1c(SC(C)C(=O)NCc2ccc3c(c2)OCO3)nnc1C1CCCCC1 (stereo not given)	>57	>77	?	2.5µM*	1%	9%
